Test results reported in the supplement of paper PMC11732987, “Enantioselective OTUD7B fragment discovery through chemoproteomics screening and high-throughput optimisation” (Communications Chemistry, 2025).

Columns and labels:
Assay in all cases: log2 ratio of Biotin-Ahx-Ub-VS probe labelling (fragment/DMSO); higher = less target engagement (more negative = stronger competition), active = hit call of the paper (q ≤ 0.05, log2 ratio ≤ -1)
Details in all cases: compound concentration: 200 uM; treatment time: 3 h
USP34 = USP34 (UniProt Q70CQ2)
Chain of USP34 (Q70CQ2 whole entry, the tested form may be a part): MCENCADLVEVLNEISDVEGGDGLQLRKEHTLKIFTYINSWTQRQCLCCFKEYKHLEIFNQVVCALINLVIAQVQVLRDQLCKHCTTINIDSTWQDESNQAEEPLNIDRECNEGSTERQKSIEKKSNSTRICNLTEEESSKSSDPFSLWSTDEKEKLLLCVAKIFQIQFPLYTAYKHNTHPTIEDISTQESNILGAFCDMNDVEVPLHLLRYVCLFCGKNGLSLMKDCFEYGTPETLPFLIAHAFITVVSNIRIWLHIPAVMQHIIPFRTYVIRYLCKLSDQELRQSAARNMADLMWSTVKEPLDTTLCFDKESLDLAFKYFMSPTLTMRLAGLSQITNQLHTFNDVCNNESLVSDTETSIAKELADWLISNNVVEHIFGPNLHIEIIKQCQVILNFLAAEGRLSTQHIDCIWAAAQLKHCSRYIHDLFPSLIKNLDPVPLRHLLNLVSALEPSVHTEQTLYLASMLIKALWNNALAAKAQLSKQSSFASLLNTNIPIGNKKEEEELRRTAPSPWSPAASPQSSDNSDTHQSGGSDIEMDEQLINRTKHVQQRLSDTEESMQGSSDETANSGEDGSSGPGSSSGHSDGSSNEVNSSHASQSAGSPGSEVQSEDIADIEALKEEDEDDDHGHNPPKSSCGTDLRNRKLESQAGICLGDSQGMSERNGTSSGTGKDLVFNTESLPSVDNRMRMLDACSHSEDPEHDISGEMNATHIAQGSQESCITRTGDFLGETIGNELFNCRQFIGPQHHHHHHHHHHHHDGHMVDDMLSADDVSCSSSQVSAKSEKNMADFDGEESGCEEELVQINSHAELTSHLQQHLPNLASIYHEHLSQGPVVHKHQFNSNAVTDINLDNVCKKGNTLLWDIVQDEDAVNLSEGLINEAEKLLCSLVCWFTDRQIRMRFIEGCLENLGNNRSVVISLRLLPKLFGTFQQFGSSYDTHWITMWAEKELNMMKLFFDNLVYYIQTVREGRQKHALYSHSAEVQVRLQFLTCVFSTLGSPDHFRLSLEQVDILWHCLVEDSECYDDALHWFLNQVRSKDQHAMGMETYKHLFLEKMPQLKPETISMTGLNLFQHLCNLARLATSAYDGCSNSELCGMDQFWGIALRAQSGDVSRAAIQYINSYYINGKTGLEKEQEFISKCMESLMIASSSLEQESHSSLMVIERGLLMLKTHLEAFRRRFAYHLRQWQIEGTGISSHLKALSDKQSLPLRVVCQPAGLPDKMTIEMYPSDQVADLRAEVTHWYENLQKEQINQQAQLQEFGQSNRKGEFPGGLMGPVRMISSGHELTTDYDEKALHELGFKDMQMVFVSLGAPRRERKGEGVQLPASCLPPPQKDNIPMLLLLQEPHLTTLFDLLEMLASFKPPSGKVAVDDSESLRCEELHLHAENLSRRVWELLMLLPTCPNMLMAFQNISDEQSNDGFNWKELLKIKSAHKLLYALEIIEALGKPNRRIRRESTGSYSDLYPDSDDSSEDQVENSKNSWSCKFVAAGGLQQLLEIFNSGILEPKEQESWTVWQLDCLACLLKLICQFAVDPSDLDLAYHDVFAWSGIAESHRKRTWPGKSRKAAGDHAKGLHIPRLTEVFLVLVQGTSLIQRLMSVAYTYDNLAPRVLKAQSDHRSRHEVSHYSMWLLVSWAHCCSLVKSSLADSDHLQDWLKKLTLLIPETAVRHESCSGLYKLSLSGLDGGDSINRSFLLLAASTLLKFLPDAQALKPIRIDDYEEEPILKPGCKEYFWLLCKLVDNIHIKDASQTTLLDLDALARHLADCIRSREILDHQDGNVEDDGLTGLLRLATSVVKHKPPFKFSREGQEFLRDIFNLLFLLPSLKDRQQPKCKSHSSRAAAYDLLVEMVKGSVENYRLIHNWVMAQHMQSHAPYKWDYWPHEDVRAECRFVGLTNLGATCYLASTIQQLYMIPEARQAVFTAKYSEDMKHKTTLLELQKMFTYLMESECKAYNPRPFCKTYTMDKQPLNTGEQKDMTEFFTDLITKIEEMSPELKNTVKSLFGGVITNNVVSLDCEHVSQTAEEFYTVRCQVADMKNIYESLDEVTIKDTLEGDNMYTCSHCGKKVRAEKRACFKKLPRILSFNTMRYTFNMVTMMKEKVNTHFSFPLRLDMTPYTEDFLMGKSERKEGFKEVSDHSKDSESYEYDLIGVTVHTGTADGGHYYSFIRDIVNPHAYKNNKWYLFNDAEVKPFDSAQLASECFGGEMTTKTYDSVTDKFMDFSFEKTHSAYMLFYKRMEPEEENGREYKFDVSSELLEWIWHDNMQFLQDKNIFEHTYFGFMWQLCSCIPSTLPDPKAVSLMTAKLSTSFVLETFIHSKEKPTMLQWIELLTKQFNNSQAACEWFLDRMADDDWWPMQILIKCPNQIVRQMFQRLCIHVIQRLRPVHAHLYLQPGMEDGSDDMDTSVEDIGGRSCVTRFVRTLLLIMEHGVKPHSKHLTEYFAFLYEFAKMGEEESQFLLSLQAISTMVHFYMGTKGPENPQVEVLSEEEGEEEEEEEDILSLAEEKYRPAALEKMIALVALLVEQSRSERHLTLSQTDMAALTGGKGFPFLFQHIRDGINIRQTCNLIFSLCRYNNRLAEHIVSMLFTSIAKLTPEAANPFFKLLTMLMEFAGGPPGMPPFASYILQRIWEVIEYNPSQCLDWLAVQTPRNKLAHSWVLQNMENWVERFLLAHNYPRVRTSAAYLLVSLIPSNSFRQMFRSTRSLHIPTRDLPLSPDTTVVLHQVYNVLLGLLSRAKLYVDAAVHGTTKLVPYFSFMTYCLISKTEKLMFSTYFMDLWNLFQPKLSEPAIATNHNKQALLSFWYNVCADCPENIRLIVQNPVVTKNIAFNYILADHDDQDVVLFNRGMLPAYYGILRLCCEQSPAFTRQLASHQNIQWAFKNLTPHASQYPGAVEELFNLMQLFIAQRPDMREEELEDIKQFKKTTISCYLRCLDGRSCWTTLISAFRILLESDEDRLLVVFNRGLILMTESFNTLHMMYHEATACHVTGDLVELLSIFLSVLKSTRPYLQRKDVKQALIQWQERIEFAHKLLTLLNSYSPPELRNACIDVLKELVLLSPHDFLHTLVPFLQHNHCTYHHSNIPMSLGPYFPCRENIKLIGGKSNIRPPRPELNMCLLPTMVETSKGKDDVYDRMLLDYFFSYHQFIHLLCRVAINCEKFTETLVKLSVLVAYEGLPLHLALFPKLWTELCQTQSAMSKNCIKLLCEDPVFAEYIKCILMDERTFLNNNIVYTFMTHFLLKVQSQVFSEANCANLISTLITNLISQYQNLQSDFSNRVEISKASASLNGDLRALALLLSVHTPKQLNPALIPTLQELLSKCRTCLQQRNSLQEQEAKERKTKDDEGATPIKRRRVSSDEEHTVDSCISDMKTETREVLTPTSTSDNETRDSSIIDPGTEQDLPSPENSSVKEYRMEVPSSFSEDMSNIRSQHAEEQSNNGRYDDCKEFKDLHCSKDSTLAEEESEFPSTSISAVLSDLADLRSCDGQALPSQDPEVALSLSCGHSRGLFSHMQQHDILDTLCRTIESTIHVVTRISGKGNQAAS
How it was run: (§1)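 HEK293T lysate, 495 µg per sample in Tris/CHAPS/IGEPAL buffer with protease inhibitors, was treated in triplicate with fragment at 200 µM or vehicle for 3 h and then with Biotin-Ahx-Ub-VS at 0.5 µM final for 1 h. Labelled DUBs were NeutrAvidin-enriched, digested with LysC and trypsin, and run by diaPASEF LC-MS/MS. Spectronaut label-free quantities were global-median-normalised, and values are average log2 fragment/vehicle ratios by unpaired t-test on proteins with ≥2 unique peptides.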

USP36 = molecular target: T1, USP36 (UniProt Q9P275)
T1 sequence (whole entry): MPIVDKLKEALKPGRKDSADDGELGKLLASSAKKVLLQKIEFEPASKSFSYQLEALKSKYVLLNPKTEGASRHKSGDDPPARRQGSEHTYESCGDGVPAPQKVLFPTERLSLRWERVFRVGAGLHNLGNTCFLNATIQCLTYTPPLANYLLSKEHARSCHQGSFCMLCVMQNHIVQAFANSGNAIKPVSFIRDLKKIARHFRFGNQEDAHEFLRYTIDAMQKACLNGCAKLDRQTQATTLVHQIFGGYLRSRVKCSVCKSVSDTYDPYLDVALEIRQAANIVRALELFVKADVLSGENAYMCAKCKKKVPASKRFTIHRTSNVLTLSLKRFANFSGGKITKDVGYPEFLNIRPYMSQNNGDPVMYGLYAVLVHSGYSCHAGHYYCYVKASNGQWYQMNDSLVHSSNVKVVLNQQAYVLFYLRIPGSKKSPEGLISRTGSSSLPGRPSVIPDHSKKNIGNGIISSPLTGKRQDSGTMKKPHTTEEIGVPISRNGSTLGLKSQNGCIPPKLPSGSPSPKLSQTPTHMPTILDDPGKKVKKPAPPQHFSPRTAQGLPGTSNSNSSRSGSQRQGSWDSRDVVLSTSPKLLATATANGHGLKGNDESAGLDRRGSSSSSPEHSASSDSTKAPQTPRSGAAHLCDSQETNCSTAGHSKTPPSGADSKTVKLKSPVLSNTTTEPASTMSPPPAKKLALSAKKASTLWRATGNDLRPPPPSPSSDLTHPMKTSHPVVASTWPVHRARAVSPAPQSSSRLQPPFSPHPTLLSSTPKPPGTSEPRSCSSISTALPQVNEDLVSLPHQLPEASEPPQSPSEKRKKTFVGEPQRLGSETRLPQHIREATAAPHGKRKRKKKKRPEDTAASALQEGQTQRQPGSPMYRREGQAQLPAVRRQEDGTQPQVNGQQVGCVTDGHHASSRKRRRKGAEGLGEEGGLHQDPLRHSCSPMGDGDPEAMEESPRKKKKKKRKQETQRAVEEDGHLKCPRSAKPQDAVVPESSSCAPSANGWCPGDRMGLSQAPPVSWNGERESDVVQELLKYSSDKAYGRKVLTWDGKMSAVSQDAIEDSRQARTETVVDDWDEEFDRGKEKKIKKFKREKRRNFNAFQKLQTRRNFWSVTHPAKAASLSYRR
How it was run: as §1

USP38 = molecular target: T2, USP38 (UniProt Q8NB14)
T2 sequence (whole entry): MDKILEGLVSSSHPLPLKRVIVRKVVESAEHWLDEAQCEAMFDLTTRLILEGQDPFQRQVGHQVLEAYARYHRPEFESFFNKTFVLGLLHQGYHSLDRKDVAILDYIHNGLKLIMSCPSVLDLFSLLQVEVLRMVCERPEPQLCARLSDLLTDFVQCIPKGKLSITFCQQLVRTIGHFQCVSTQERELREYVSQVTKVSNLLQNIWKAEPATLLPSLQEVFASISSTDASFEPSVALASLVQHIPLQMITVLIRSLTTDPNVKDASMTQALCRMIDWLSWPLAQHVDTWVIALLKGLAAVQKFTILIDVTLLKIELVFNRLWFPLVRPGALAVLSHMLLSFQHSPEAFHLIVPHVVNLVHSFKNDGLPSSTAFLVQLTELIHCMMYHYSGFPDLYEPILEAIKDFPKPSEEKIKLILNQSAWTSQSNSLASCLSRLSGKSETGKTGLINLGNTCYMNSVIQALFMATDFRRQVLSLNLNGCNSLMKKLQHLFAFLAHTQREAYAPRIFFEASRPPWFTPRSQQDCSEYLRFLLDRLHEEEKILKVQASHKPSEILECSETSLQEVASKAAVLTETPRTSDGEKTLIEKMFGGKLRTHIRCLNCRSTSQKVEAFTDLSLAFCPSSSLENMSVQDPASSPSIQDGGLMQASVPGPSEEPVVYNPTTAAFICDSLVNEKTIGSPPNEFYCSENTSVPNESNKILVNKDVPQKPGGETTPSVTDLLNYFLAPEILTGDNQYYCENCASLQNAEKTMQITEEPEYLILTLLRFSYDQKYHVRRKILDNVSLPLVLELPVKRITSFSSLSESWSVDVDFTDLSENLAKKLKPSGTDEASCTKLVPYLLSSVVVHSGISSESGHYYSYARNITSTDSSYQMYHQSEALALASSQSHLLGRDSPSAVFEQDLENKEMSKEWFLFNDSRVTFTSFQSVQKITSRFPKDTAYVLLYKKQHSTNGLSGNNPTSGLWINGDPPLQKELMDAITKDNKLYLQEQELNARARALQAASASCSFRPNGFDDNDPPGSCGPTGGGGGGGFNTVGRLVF
How it was run: as §1

USP39 = molecular target: T3, USP39 (UniProt Q53GS9)
T3 sequence (whole entry): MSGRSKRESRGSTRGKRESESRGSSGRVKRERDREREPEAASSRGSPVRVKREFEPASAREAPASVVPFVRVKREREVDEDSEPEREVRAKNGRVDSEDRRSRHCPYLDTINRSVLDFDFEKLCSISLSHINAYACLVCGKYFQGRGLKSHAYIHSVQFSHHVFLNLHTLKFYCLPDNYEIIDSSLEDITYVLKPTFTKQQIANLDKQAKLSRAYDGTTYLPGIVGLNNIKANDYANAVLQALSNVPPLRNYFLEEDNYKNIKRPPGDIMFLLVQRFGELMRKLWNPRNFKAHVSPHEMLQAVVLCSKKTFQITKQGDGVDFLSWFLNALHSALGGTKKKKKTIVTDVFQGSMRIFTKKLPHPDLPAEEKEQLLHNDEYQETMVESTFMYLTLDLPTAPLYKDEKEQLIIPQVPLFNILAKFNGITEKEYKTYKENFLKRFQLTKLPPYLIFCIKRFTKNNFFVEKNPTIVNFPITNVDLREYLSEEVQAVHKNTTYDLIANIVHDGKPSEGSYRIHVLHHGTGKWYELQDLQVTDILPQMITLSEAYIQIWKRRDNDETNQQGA
How it was run: as §1

USP4 = molecular target: T4, USP4 (UniProt Q13107)
T4 sequence (whole entry): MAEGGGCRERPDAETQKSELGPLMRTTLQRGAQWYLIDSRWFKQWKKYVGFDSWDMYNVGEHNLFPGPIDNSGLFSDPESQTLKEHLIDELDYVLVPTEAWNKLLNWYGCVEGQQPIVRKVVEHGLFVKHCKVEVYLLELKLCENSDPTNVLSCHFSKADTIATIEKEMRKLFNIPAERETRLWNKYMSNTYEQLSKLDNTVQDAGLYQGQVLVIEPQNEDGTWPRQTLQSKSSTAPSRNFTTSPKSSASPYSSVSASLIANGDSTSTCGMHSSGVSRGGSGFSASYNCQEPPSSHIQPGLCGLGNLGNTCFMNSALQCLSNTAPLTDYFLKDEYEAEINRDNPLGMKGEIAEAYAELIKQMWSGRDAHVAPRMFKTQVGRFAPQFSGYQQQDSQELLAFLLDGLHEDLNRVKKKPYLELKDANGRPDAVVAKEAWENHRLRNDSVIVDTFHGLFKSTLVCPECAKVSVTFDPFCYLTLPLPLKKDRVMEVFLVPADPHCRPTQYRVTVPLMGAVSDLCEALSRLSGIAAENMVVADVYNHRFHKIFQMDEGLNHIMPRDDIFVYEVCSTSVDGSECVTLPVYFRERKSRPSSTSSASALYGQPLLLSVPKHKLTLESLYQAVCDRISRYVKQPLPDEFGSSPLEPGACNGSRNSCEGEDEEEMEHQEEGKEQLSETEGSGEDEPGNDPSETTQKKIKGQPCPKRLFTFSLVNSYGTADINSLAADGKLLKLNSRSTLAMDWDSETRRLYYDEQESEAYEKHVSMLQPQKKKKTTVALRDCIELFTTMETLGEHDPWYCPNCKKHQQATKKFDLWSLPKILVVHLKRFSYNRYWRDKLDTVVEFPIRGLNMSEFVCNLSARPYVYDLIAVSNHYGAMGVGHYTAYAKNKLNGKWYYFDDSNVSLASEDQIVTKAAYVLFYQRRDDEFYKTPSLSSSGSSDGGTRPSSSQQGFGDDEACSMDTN
How it was run: as §1

Measured: log2 ratio of Biotin-Ahx-Ub-VS probe labelling

O=C(CCl)NC1CCCCNC1=O (stereo not given)
inactive: USP34 -0.126 | USP36 -0.314 | USP38 -0.0226 | USP39 0.0502 | USP4 -0.25
